Laboratory results taken from PubChem BioAssay (NCI).
Several values for one entry are separate records, joined by “and”; a condition that tells them apart may be missing. Equal entries are not always repeated. This is part of a sample that, as a whole, favours compounds with a hit. Of some 83,000 tested, about 20% had one in any assay.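 Assay: single dose, 48 h. Readout: percent growth (0 = no net growth; negative = cell death). Active: <10.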 Activity calls are given as the source filed them.

Experiments:
Test in all cases: NCI-60 one-dose screen, 48 h (100 = growth as untreated, 0 = no growth, -100 = all killed)
Conditions in all cases: 10 µM
NCI-H226 lung = tested on: NCI-H226 lung
NCI-H322M lung = tested on: NCI-H322M lung
NCI-H460 lung = tested on: NCI-H460 lung
HOP-92 NSCLC = tested on: HOP-92 NSCLC
NCI-H522 lung = tested on: NCI-H522 lung
A549/ATCC NSCLC = tested on: A549/ATCC NSCLC
786-0 renal = tested on: 786-0 renal
DU-145 prostate = tested on: DU-145 prostate
K-562 leukemia = tested on: K-562 leukemia
MALME-3M melanoma = tested on: MALME-3M melanoma
MDA-MB-231 breast = tested on: MDA-MB-231 breast
RXF 393 renal = tested on: RXF 393 renal
SF-268 CNS = tested on: SF-268 CNS
SF-295 CNS = tested on: SF-295 CNS
SF-539 CNS = tested on: SF-539 CNS
UACC-257 melanoma = tested on: UACC-257 melanoma
M14 melanoma = tested on: M14 melanoma
HOP-62 NSCLC = tested on: HOP-62 NSCLC
COLO 205 colon = tested on: COLO 205 colon

| Compound | growth (NCI-H226 lung) | growth (NCI-H322M lung) | growth (NCI-H460 lung) | growth (HOP-92 NSCLC) | growth (NCI-H522 lung) | growth (A549/ATCC NSCLC) | growth (786-0 renal) | growth (DU-145 prostate) | growth (K-562 leukemia) | growth (MALME-3M melanoma) | growth (MDA-MB-231 breast) | growth (RXF 393 renal) | growth (SF-268 CNS) | growth (SF-295 CNS) | growth (SF-539 CNS) | growth (UACC-257 melanoma) | growth (M14 melanoma) | growth (HOP-62 NSCLC) | growth (COLO 205 colon) |
| --- | --- | --- | --- | --- | --- | --- | --- | --- | --- | --- | --- | --- | --- | --- | --- | --- | --- | --- | --- |
| O=C(CBr)Nc1ccc(Cl)cc1 | 91.2% (inactive) | 101% (inactive) | 106% (inactive) | 91.9% (inactive) | -67.2% (active) | 100% (inactive) | 56.6% (inactive) | 105% (inactive) | 12.8% (inactive) | 29.8% (inactive) | 64.4% (inactive) | 97.7% (inactive) | 88.9% (inactive) | 103% (inactive) | 105% (inactive) | 99.7% (inactive) | 67.2% (inactive) |  |  |
| Oc1c(I)cc(I)cc1I | 98.6% (inactive) | 110% (inactive) | 105% (inactive) | 106% (inactive) |  | 106% (inactive) |  | 114% (inactive) | 98.6% (inactive) | 121% (inactive) | 93.7% (inactive) | 108% (inactive) | 104% (inactive) | 110% (inactive) | 102% (inactive) | 107% (inactive) |  | 103% (inactive) | 116% (inactive) |
| C[C@@H]1C[C@@H]([C@H](O)CC2CC(=O)NC(=O)C2)C(=O)[C@@H](C)C1 | 11.6% (inactive) | 2.7% (active) | 4.51% (active) |  | -15.6% (active) | 0.381% (active) | 0.349% (active) | 4.37% (active) |  | 1.97% (active) | 0.445% (active) |  | 5.71% (active) | 2.62% (active) | -5.66% (active) | -4.83% (active) | -9.1% (active) | 3.86% (active) | -14.9% (active) |
| CC1CCC2(OC1)OC1C(O)C3C4CCC5CC(OC6OC(CO)C(OC7OC(CO)C(O)C(OC8OCC(O)C(O)C8O)C7OC7OC(CO)C(O)C(OC8OC(CO)C(O)C(O)C8O)C7O)C(O)C6O)C(O)CC5(C)C4CCC3(C)C1C2C (configuration not stated) | -50.1% (active) | 13.2% (inactive) | 5.81% (active) | -3.92% (active) | -71.4% (active) | -40.2% (active) | -92% (active) | -100% (active) | -100% (active) | 14.8% (inactive) | -70.2% (active) | -71.6% (active) | -39.7% (active) | -77.9% (active) | -53.3% (active) | -85.7% (active) | 62.9% (inactive) | -95.3% (active) |  |
| COc1cc(/C=C\[N+](=O)[O-])ccc1O | 91.2% (inactive) and 98.3% (inactive) | 85.7% (inactive) | 96.6% (inactive) and 94% (inactive) | 73.2% (inactive) and 102% (inactive) | -37.6% (active) and 87.2% (inactive) | 89.2% (inactive) and 76.1% (inactive) | 43.2% (inactive) and 90.8% (inactive) | 27.4% (inactive) and 61.2% (inactive) | 26.5% (inactive) and 48.1% (inactive) | 50.4% (inactive) and 96.4% (inactive) | 91.6% (inactive) and 83.6% (inactive) | 23.2% (inactive) and 56% (inactive) | 75.5% (inactive) and 87.6% (inactive) | 110% (inactive) and 104% (inactive) | 70.5% (inactive) and 83.2% (inactive) | 61.2% (inactive) and 90.5% (inactive) | 71.3% (inactive) and 52.1% (inactive) | 99.8% (inactive) and 101% (inactive) |  |
| CC/C(=C/c1ccc(OC)cc1OC)[N+](=O)[O-] | 111% (inactive) | 90.3% (inactive) | 49.5% (inactive) |  | -41.7% (active) | 65.1% (inactive) | -53% (active) | 39.1% (inactive) | 3.65% (active) | 8.59% (active) | 18.4% (inactive) | -59.6% (active) | 41.5% (inactive) | 101% (inactive) | -1.55% (active) | 45.8% (inactive) | 54% (inactive) | 74% (inactive) | -40.7% (active) |
| COc1cc(/C=C(/C)[N+](=O)[O-])ccc1O | 86.7% (inactive) and 91% (inactive) | 66.7% (inactive) and 91.5% (inactive) | 43% (inactive) and 21.5% (inactive) | 41.3% (inactive) | -78.2% (active) and -84.9% (active) | 57.4% (inactive) and 48.9% (inactive) | 50% (inactive) and -13.4% (active) | 21.7% (inactive) and 17.1% (inactive) | 2.31% (active) and 1.66% (active) | 40% (inactive) and 1.16% (active) | 66.3% (inactive) and 50.5% (inactive) | -57.5% (active) and -94.8% (active) | 47.5% (inactive) and 87.3% (inactive) | 99.2% (inactive) | 57.2% (inactive) and 20.3% (inactive) | 18.2% (inactive) and -56% (active) | 39.6% (inactive) | 55.6% (inactive) and 47.6% (inactive) |  |
| Cc1cc(C)c(C[N+](C)(C)C)c(C)c1C | 11.7% (inactive) | 1.22% (active) | 5.07% (active) |  | -39.5% (active) | 5.53% (active) | 4.58% (active) | 5.6% (active) | 7.21% (active) |  | -12.6% (active) |  | 2.43% (active) | 2.12% (active) | -7.58% (active) | 16.9% (inactive) | 10.5% (inactive) | 5.53% (active) |  |
| COc1cc([C@@H]2c3cc4c(c(O)c3C[C@H]3COC(=O)[C@@H]32)OCO4)cc(OC)c1OC | 48.8% (inactive) | 21.9% (inactive) | 0.25% (active) | -31.4% (active) | -25% (active) | 24.9% (inactive) | -69.8% (active) | -28.2% (active) | 7.73% (active) | 40.4% (inactive) | 21% (inactive) | 14.3% (inactive) | 21.5% (inactive) | -22.2% (active) | -18% (active) | 57.5% (inactive) | -66.3% (active) |  |  |
| CC[C@@H](C)[C@@H]1NC(=O)C(NC(=O)C(CC(C)C)N(C)C(=O)C2CCCN2C(=O)C(C)O)C(C)OC(=O)C(Cc2ccc(OC)cc2)N(C)C(=O)C2CCCN2C(=O)C(CC(C)C)NC(=O)C(C)C(=O)C(C(C)C)OC(=O)C[C@H]1O (some centres not stated) | -58.9% (active) | -16.5% (active) | -49.7% (active) | -41.9% (active) | -43.2% (active) | -80.2% (active) | -37.9% (active) | -40.7% (active) | -27% (active) | -87.2% (active) | -55.6% (active) | -66.2% (active) | -49.4% (active) | -31% (active) | -70.1% (active) | -50.8% (active) | -80.1% (active) | -42.9% (active) |  |
| O=C1CCC(=O)N1SC(Cl)(Cl)Cl | 101% (inactive) | 106% (inactive) | 108% (inactive) | 105% (inactive) | 80.4% (inactive) | 107% (inactive) | 106% (inactive) | 120% (inactive) | 95.3% (inactive) | 118% (inactive) | 113% (inactive) | 108% (inactive) | 109% (inactive) | 117% (inactive) | 109% (inactive) | 110% (inactive) | 108% (inactive) | 113% (inactive) |  |
| C[C@]12CC[C@H]3[C@@H](CCC4=CC(=O)CC[C@@H]43)[C@@H]1CC[C@@H]2OC(=O)N(CCCl)N=O | 55.8% (inactive) | 45.6% (inactive) | -37.9% (active) | -11% (active) | 39.7% (inactive) | 40.7% (inactive) | 17.9% (inactive) | 1.81% (active) | 29.5% (inactive) | 91.7% (inactive) | 76.3% (inactive) | 69.9% (inactive) | 23.7% (inactive) | 12.3% (inactive) | -0.439% (active) | 84.4% (inactive) | 49% (inactive) | 44.8% (inactive) |  |
